Source: PubChem
Dicer processing: inhibitors of Dicer pre-microRNA processing, primary screen, biochemical, cat-ELCCA, chemiluminescence. Endoribonuclease Dicer (Homo sapiens), Q9UPY3. cat-ELCCA pre-miR-21 Dicer processing; active compounds read high. z-score at 25 µM. hit rate 6% among 47,000; in the data active = z-score above about 3, passing the limit was not always enough;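 note: plate controls were vehicle for no effect and no enzyme for full effect; higher signal means more uncleaved substrate so more Dicer inhibition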
Target sequence (Q9UPY3 whole entry, looked up): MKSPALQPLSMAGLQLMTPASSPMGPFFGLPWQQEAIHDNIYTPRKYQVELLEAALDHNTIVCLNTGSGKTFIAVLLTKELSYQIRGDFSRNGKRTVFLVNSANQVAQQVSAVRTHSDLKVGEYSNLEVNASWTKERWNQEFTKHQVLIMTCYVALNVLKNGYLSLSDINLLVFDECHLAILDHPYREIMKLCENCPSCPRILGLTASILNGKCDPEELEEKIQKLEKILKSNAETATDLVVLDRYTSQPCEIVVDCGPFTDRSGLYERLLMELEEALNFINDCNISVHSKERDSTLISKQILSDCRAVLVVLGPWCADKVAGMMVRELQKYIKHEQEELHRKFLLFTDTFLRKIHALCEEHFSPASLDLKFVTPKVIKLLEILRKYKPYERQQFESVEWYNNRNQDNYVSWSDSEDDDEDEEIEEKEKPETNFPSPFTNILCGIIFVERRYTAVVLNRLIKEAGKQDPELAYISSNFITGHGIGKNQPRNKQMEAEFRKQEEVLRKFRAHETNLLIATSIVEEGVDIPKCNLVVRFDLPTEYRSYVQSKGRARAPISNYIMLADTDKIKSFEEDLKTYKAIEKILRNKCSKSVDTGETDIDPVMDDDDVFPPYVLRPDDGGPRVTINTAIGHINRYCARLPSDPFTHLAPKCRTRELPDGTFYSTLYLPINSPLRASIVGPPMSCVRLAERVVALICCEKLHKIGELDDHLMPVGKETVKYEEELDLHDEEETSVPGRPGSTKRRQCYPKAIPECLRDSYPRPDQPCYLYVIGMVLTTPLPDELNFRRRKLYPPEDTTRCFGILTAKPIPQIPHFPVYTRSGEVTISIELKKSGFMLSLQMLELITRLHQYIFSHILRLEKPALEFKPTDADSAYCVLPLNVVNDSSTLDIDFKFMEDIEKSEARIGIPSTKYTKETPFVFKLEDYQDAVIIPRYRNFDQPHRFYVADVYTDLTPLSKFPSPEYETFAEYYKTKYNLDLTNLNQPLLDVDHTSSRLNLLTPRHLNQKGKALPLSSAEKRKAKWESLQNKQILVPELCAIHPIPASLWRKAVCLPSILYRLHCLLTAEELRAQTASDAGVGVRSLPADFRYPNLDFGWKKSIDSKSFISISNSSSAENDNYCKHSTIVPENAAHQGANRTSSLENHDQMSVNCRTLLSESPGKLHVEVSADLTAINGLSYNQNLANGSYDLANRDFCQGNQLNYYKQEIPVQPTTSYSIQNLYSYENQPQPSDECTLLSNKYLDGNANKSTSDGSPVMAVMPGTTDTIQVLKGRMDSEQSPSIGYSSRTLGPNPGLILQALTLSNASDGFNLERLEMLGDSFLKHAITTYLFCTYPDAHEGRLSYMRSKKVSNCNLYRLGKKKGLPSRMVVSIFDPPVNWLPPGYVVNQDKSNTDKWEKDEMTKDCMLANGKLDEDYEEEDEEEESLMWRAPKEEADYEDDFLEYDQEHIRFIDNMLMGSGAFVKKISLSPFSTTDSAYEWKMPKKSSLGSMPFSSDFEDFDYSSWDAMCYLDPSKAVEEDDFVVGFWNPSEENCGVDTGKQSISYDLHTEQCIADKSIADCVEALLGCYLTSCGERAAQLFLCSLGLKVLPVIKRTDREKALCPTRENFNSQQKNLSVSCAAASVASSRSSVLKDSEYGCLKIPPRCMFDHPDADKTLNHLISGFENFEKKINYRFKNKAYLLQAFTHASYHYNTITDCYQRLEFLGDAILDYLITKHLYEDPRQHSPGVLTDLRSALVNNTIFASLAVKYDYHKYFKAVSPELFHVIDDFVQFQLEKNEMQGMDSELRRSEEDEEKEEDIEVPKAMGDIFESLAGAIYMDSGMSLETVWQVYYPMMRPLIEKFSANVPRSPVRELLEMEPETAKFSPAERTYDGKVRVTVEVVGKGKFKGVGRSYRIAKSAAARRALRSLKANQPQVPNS
Starred values were filed as active, the others as inactive. Many of the other results were omitted from the sample, so hits are more common in it than they were.

SMILES | Dicer processing
O=C1/C(=C/c2c(F)c(F)c(F)c(F)c2F)SC(=S)N1/N=C/c1ccc(Cl)cc1Cl | 11.7*
CCCC1CC(CSc2nc3ccccc3[nH]2)OC1=O (centres undefined) | -1.62
Cc1ccc(C(C)NC(=S)Nc2ccc(Cl)cc2)c(C)c1 (centres undefined) | -0.11
CC(C)c1ccc(NCN2C(=O)c3ccccc3C2=O)cc1 | 2.84
COc1ccc(S(=O)(=O)N2CCN(Cc3ccc4c(c3)OCO4)CC2)cc1 | 7.99
Cc1c(Cc2c(F)cccc2Cl)c(=O)oc2cc(O)ccc12 | -0.21
O=C(CSC1=NCCc2ccccc21)c1ccc(Cl)c(Cl)c1 | -4.99
CCOC(=O)c1nnn(-c2nonc2N)c1-c1ccccc1Cl | 1.27
COc1ccc(OCC(O)CNC2CCN(CC(O)COc3ccc(Cl)c(Cl)c3)CC2)cc1 (centres undefined) | -0.29
N#C/C(C(N)=O)=C1/SC=C(c2ccccc2)N1Cc1ccccc1 | 0.82
S=C(N/N=C/c1cccnc1)NC1CC2CC1C1C=CCC21 (centres undefined) | 0.65
CCN(CC)C(=O)Cn1cc(C(=O)C2CC2)c2ccccc21 | 4.08*
O=C1C=C(NCc2ccncc2)CC(c2ccccc2)C1 (centres undefined) | 1.75
CC12CN3CC(C)(CN(C1)C3c1ccccc1F)C2=O (centres undefined) | -0.38
Oc1ccc2ncccc2c1C(Nc1ccccn1)c1cccs1 (centres undefined) | 0.84
CCc1cc2c(=O)c(-c3nc(C)cs3)c(C(=O)O)oc2cc1O | -0.85
CN1CCN(C(=O)Oc2ccccc2)CC1 | 3.81*
Clc1ccc(/C=N/Nc2nccc(-c3cccnc3)n2)c(Cl)c1 | 0.71
COc1ccccc1C1OC(=O)CC1C(=O)O (centres undefined) | -0.25
O=C(Oc1cccc2cccnc12)c1ccco1 | -2.43
CN1CCN(Cc2c(O)ccc3c(=O)c(-c4ccccc4)coc23)CC1 | 2.02
CCOc1ccc(C2C(C(=O)OC(C)C)=C(C)NC3=C2C(=O)CC(c2ccccc2)C3)cc1OC (centres undefined) | 1.53
CCOC(=O)CCc1c(CC(=O)OCC)c[nH]c1/C=N/O | 16.1*
Nc1nc2c(nc(N3CCN(c4ccccc4)CC3)n2[C@H]2O[C@@H](CO)[C@H](O)[C@@H]2O)c(=O)[nH]1 | -0.68
Cc1cc(Br)cnc1N=CN(C)C | 3.01*
SMILES | Dicer processing
Cc1ccc2c(c1)CCCN2C(=O)c1scc(S(=O)(=O)c2ccc(Cl)cc2)c1C | -1.74
CCOc1ccc(C2CC(=O)C3=C(C2)NC(C)=C(C(=O)OCCOC)C3c2cccs2)cc1OC (centres undefined) | -1.39
CCN(CC)CC(=O)Nc1cc(C)nn1-c1ccccc1 | 1.6
Clc1ccc(Sc2ccc3nnc(-c4ccccc4)n3n2)cc1 | 0.75
COc1ccc(OC)c(C2N=C(N)Nc3nc4ccccc4n32)c1 (centres undefined) | -1.18
O=c1[nH]cnc2c1ncn2COCCO | -0.53
CNS(=O)(=O)c1ccc(OC)c(-c2nnc3c4ccccc4c(C)nn23)c1 | -0.01
Cc1cc(C)cc(NC(=O)/C=C/C(=O)O)c1 | 7.12*
Clc1ccccc1-c1ccc(-c2nn3c(-c4ccco4)nnc3s2)o1 | 0.62
COc1ccc(-c2csc(Nc3cccnc3)n2)cc1 | 2.82
CCOc1ccc2c(c1)CN(Cc1ccc(Cl)cc1)CO2 | 1.11
COc1ccccc1CNc1nc2ccccc2n1CCN1CCOCC1 | 6.17*
CCOC(=O)Cc1csc(NC(=O)COCC(=O)O)n1 | 0.3
COc1ccccc1C(C[N+](=O)[O-])c1c(N)n(C)c(=O)n(C)c1=O (centres undefined) | -1.69
Cn1ncc2c(NC3CCCCC3)ncnc21 | 0.96
CCCCOc1ccc(-c2nnc(N)s2)cc1 | 2.68
O=S(=O)(Nc1ncccc1OCc1ccc(Cl)c(Cl)c1)c1ccc(Cl)cc1 | 0.8
Cc1ccc(C2C3=C(CC(c4ccc(Cl)cc4)CC3=O)Nc3ncnn32)cc1 (centres undefined) | 0.34
C=CCOc1ccc(/C(O)=C2/C(=O)C(=O)N(CCCOC)C23C(=O)N(C)c2ccccc23)cc1 (centres undefined) | 3.56*
COc1ccc(OC)c(C2Nc3c(C)cccc3-c3cc(C)nn32)c1 (centres undefined) | -1.33
CC1CCCCN1C(=O)c1nn2c(c1Cl)NC(c1ccco1)CC2C(F)(F)F (centres undefined) | -3.47
COc1ccc(OC2C(=O)N(Cc3ccc4c(c3)OCO4)C2c2cccs2)cc1 (centres undefined) | 0.58
CC1CC(C)(C)CC2(CC(=O)N(c3ccc(Cl)cc3)C2=O)C1 (centres undefined) | 1.6
CN(C)C(=O)COc1ccc2ccccc2c1 | -0.66
CCN1C(=O)C2(/C(=C(/O)c3ccc(OC)cc3)C(=O)C(=O)N2CCN(C)C)c2ccccc21 (centres undefined) | 4.29*
SMILES | Dicer processing
Cc1cccc(/C=C/c2nn3c(-c4ccco4)nnc3s2)c1 | 3.39*
COC(=O)C1=C(C)N(Cc2cccnc2)C(=O)C1 | -0.1
Nc1c2c(nc3ccccc13)N(Cc1ccccc1)CC2 | 0.07
O=C(Nc1nc2n(n1)C(c1ccc(F)cc1)C=C(c1ccccc1)N2)c1cccs1 (centres undefined) | 1.92
O=C(O)C1(c2ccccc2)CCCC1 | 2.43
CN(C)c1ccc(NC(=O)c2cc3sc4ccccc4c3s2)cc1 | 6.47*
Cc1cc(O)cc(=O)n1Cc1ccc2c(c1)OCO2 | -1.29
